uPA surface inh – cell surface uPA generation inhibition; cell surface uPA generation assay, qHTS; Potency, µM (series often up to 38.3 µM), for the others: top-dose activity change, negative = inhibition, most hits filed as inhibitors; 330,000 compounds, 0.31% hits; AID 540303; active = well fitted inhibition curve with a large enough effect; inconclusive = small, poorly fitted or top-dose-only effect; inactive = no such curve, though single readings can be large or run the other way; tested in mouse RAW 264.7 cells; note: potency is the fitted concentration of half-maximal effect; % is set by controls: 0 for no effect and ±100 for the full control effect; nearly all actives have a fitted effect of over 55% in size
TRPV1 ag – agonists of human vanilloid receptor 1 (TRPV1). TRPV1-expressing cells, Fluo-8 calcium influx, agonist mode. activation, % at 8.33 µM. 320,000 compounds, 0.19% hits. AID 540275; in the data active = activation above about 80%; inconclusive = between about 30% and that limit; note: 0% is about no effect
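Cells expressing TRPV1 were dye-loaded with Fluo-8 and read kinetically: 10 s baseline, 3 min after compound (agonist portion), then 2 min after EC20 capsaicin (allosteric enhancer portion). Calcium-bound dye fluorescence at 480/520 nm.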
TRPV1 PAM – enhances activation of the human vanilloid receptor TRPV1 | potentiation, % at 8.33 µM | 320,000 compounds, 0.02% hits | TRPV1-expressing cells, Fluo-8 calcium influx, capsaicin EC20 potentiation | Q8NER1; in the data active = potentiation above about 80%; inconclusive = between about 30% and that limit; note: 0% is about no effect
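TRPV1-expressing cells were cultured overnight at 35.5C and loaded with Fluo-8 calcium dye for 40 to 90 min at room temperature. After a 10 s baseline, compound was added and calcium influx was read kinetically for 3 min (ex 480/em 520 nm).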
RORg inh – inhibitors of mouse ROR gamma transcriptional activity; P51450; Drosophila S2 Gal4-RORgamma UAS-luciferase reporter, 20 h; 310,000 compounds, 5.4% hits; Potency, µM (top dose mostly 53.6 µM), inactives show top-dose activity change, negative = inhibition, most hits filed as inhibitors; note: potency is the fitted concentration of half-maximal effect; % is set by controls: 0 for no effect and ±100 for the full control effect; nearly all actives have a fitted effect of over 60% in size
Target sequence (P51450 whole entry, looked up, the tested form may be a part): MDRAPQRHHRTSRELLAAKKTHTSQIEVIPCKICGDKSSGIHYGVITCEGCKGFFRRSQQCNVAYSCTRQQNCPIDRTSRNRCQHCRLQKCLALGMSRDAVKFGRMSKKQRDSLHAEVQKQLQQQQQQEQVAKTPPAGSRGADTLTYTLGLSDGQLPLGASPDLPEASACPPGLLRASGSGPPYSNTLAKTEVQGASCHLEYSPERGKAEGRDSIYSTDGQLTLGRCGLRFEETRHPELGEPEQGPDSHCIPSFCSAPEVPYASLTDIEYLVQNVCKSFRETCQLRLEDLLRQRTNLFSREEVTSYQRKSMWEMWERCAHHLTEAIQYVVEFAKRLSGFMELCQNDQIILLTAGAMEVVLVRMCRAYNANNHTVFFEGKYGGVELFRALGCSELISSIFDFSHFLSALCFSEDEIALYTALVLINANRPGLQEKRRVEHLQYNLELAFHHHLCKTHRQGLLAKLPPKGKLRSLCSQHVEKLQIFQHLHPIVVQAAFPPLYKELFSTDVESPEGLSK
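Read-out: Photinus luciferase luminescence; inhibitors lower reporter signal. Insect Schneider cells with Gal4-ROR gamma fusion under metallothionein promoter, UAS reporter; 700 uM final copper sulfate induction, 20 hr, ambient temperature.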
Gal4-VP16 FLuc – inhibits Gal4-VP16 luciferase reporter, ROR gamma counter-screen; Drosophila S2 Gal4-VP16 UAS-luciferase, luminescence, 20 h; Potency, µM (series often up to 53.6 µM), inactives show at the top dose activity, negative = inhibition, most hits filed as inhibitors; 310,000 compounds, 3.5% hits; AID 2546;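 note: Gal4-VP16 expression switched on by copper sulfate through the metallothionein promoter; potency is the fitted concentration of half-maximal effect; % is set by controls: 0 for no effect and ±100 for the full control effect; nearly all actives have a fitted effect of over 50% in size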
An asterisk follows results filed as active; [ ] = dose if it differs, or a comment. Sampled rows, rich in hits. Any-hit rate of the full collection: about 5.8%. Unless noted, calls come from the whole dose curve; as a rule, active = well fitted curve in the direction sought with a large enough effect; inconclusive = small, poorly fitted or top-dose-only effect, or another doubt; inactive = no such curve, though single readings can be large; an effect the other way counts as inactive or inconclusive.

Results for CC1=C(C)/C(=N\OS(=O)(=O)c2ccc(C)cc2)C=CC1=O ?
uPA surface inh: -7.6%; TRPV1 ag: 5.7; TRPV1 PAM: inconclusive; RORg inh: 5.01µM*; Gal4-VP16 FLuc: 2µM*

Results for O=Cc1cn(CCC(=O)O)nc1-c1cccc2ccccc12 ?
uPA surface inh: 2.3%; TRPV1 ag: 11.8; TRPV1 PAM: -7.1; RORg inh: 3.16µM*; Gal4-VP16 FLuc: 11.2µM*

Results for COc1ccc(C(=O)N2CCN(c3ccccc3)CC2)cc1S(=O)(=O)N1CCOCC1 ?
uPA surface inh: 1.1%; TRPV1 ag: 1.3; TRPV1 PAM: -2.4; RORg inh: 4.5%; Gal4-VP16 FLuc: -0.1%

Results for COc1ccc(N/C=C\C(=O)c2ccc3ccccc3c2)cc1 ?
uPA surface inh: 13.0%; TRPV1 ag: 0.2; TRPV1 PAM: -1.3; RORg inh: -28.9%; Gal4-VP16 FLuc: 11.4%

What do the screens show for `CCCn1c(=S)[nH]c2cc(Cl)ccc21`?
uPA surface inh: -0.8%; TRPV1 ag: 0.1; TRPV1 PAM: 0.5; RORg inh: 5.01µM*; Gal4-VP16 FLuc: 17.8µM*

How did CN(C)S(=O)(=O)c1ccc(NC(=S)NC(=O)Cc2ccccc2)cc1 do in these assays?
uPA surface inh: -0.9%; TRPV1 ag: inconclusive; TRPV1 PAM: -15.7; RORg inh: -18.5%; Gal4-VP16 FLuc: 10.4%

What do the screens show for `COc1cc(OC)cc(C(=O)NNC(=S)NCc2ccco2)c1`?
uPA surface inh: -1.0%; TRPV1 ag: -5.5; TRPV1 PAM: -5.4; RORg inh: -40.9%; Gal4-VP16 FLuc: -21.0%

Results for COCc1nnc(NC(=O)c2ccc(S(=O)(=O)N(CC(C)C)CC(C)C)cc2)o1 ?
uPA surface inh: inconclusive; TRPV1 ag: -2.4; TRPV1 PAM: 21.5; RORg inh: 0.631µM*; Gal4-VP16 FLuc: 2.51µM*

How did C[C@@]12CCC(=O)C=C1CC[C@@H]1[C@@H]2[C@H](O)C[C@]2(C)[C@@H]1CC[C@]2(O)C(=O)CO do in these assays?
RORg inh: -14.9%[16.9 µM]; Gal4-VP16 FLuc: -6.1%[17 µM]

Results for CN(C)S(=O)(=O)c1ccc(NC(=S)NC(=O)C2CCC2)cc1 ?
uPA surface inh: -4.7%; TRPV1 ag: 2.2; TRPV1 PAM: 1.7; RORg inh: inconclusive; Gal4-VP16 FLuc: -24.9%

How did CCOc1ccc(/C=C2/SC(=S)N(n3c(C)ccc3C)C2=O)cc1 do in these assays?
uPA surface inh: 0.4%; TRPV1 ag: -3.0; TRPV1 PAM: 1.7; RORg inh: inconclusive; Gal4-VP16 FLuc: 9.8%

Results for CCn1c(C)nc2cc(C(=O)N/N=C/c3cccc(OC)c3O)ccc21 ?
uPA surface inh: -11.9%; TRPV1 ag: 0.8; TRPV1 PAM: 17.0; RORg inh: 0.316µM*; Gal4-VP16 FLuc: 0.708µM*

What do the screens show for `O=c1[nH]c(-c2ccccc2)nnc1-c1ccccc1`?
uPA surface inh: -0.7%; TRPV1 ag: 1.0; TRPV1 PAM: 19.5; RORg inh: -2.0%; Gal4-VP16 FLuc: -7.8%

Results for Cc1cc2cc(C(c3nnnn3Cc3ccco3)N3CCCCC3)c(=O)[nH]c2cc1C (stereo not drawn) ?
uPA surface inh: 10.9%; TRPV1 ag: -3.9; TRPV1 PAM: 6.8; RORg inh: -1.5%; Gal4-VP16 FLuc: 14.4%

Results for COc1ccc(/C=N/NC(=O)c2ccc(Br)cc2)c(OC)c1 ?
uPA surface inh: 2.0%; TRPV1 ag: -2.4; TRPV1 PAM: 6.0; RORg inh: 11.2µM*; Gal4-VP16 FLuc: -16.2%

What do the screens show for `Cc1cc(C(=O)Nc2nc3ccc(S(C)(=O)=O)cc3s2)c(C)o1`?
uPA surface inh: -22.6%; TRPV1 ag: 11.6; TRPV1 PAM: 24.9; RORg inh: 1.12µM*; Gal4-VP16 FLuc: inconclusive

Results for COc1ccc(S(=O)(=O)NCc2cccnc2)cc1Br ?
uPA surface inh: inconclusive; TRPV1 ag: 0.9; TRPV1 PAM: 11.4; RORg inh: inconclusive; Gal4-VP16 FLuc: 11.2µM*

How did CCN(CC)C(=O)c1ccc2c(=O)n(Cc3cccc(Br)c3)c(=S)[nH]c2c1 do in these assays?
uPA surface inh: 0.5%; TRPV1 ag: -1.7; TRPV1 PAM: 8.7; RORg inh: 7.08µM*; Gal4-VP16 FLuc: 12.6µM*

What do the screens show for `COC(=O)[C@H](C)NC(=O)C/C=C\[C@@H](C)[C@H]1C=C[C@H](O)[C@@H](CO)O1`?
RORg inh: -15.7%[10 µM]; Gal4-VP16 FLuc: 11.4%[10 µM]

Results for C=CC[C@@H]1C=C[C@H](O/N=C2\c3cc(OC)ccc3O[C@H](c3cccc(OC)c3)[C@H]2O)[C@H](CO)O1 ?
RORg inh: 4.4%[10 µM]; Gal4-VP16 FLuc: -8.0%[10 µM]

How did Fc1cc(F)c2nc(Nc3nc4cc5c(cc4s3)OCO5)sc2c1 do in these assays?
uPA surface inh: 4.2%; TRPV1 ag: -2.9; TRPV1 PAM: -5.9; RORg inh: 15.8µM*; Gal4-VP16 FLuc: inconclusive
